Test results from PubChem BioAssay (NCI).
About 83,000 compounds went through this panel and 20% of them were active in at least one assay; those are over-represented in the sample as a whole.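 96-well plates, one dose, 48 hours. Percent growth reported; active if below 10.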 Values without a mark were called inactive. Activity calls are given as the source filed them.

Legend:
Experiment in all cases: NCI-60 one-dose screen, 48 h (100 = growth as untreated, 0 = no growth, -100 = all killed)
Details in all cases: 10 µM unless noted
HCT-15 colon = tested on: HCT-15 colon
HT29 colon = tested on: HT29 colon
SNB-75 CNS = tested on: SNB-75 CNS
SNB-19 CNS = tested on: SNB-19 CNS
U251 CNS = tested on: U251 CNS
PC-3 prostate = tested on: PC-3 prostate
SK-MEL-5 melanoma = tested on: SK-MEL-5 melanoma
UACC-62 melanoma = tested on: UACC-62 melanoma
LOX IMVI melanoma = tested on: LOX IMVI melanoma
SK-MEL-28 melanoma = tested on: SK-MEL-28 melanoma

Structure (SMILES) | growth (HCT-15 colon) | growth (HT29 colon) | growth (SNB-75 CNS) | growth (SNB-19 CNS) | growth (U251 CNS) | growth (PC-3 prostate) | growth (SK-MEL-5 melanoma) | growth (UACC-62 melanoma) | growth (LOX IMVI melanoma) | growth (SK-MEL-28 melanoma)
COc1cccc(/C=C/C(=O)c2cccc(Nc3nc(Nc4ccccc4)nc(Nc4ccccc4)n3)c2)c1 | 73.4% | 65.8% | 71.8% | 102% | 53.8% | 73.5% | 77.9% | 92% | 74.4% | 112%
COc1cnc2c(c1)C(=O)c1c-2n(CCCCl)c(=O)c2ccncc12 | 75.5% | 49.5% | 55.6% | 55.4% | 33.6% | 54% | 34.3% | 23.7% | 33.8% | 99.3%
CN(C)CCCNC(=O)c1cncnc1Nc1ccc(OCc2cccc(F)c2)c(Cl)c1 | -37.6% (active) | -49.7% (active) | -18.2% (active) | 57.3% | -52.5% (active) | 0.306% (active) | 61.3% | -84.7% (active) | -88.1% (active) | -86.1% (active)
CCCCCN(CCCCC)CC(O)c1cc(C)c2ccc3cc(C(C)C)ccc3c2c1 (stereo not given) | -86.3% (active) | -43.9% (active) | 75.8% | 7.47% (active) | -87.4% (active) | 53.3% | 79.1% | 91.3% | -93.9% (active) | 88.1%
Cc1ccc(/C=C/C(=O)c2cccc(OCCCOc3cccc(C(=O)/C=C/c4ccc(C)cc4)c3)c2)cc1 | 64.4% | 51.5% | 70.2% | 77.2% | 41% | 72.2% | 90.2% | 62.9% | 25.5% | 97.7%
C=CCn1c(SCC(=O)Nc2ccc(/C(C)=N/O)cc2)nnc1-c1cc(-c2ccc(S(N)(=O)=O)cc2)nc2ccccc12 | 96.5% | 105% | 54.2% | 70.3% | 67.2% | 80.2% | 65.6% | 69.7% | 27% | 93.3%
Cn1c2c(c3ccc(Cl)c(Cl)c31)C(C#N)C(C)(C)NC2=O (stereo not given) | 96.1% | 88.5% | 76.6% | 91.8% | 91.1% | 95.1% | 5.3% (active) | 66.6% | 84.4% | 105%
N#CC1=C(N)Oc2ccc3ccccc3c2C1c1ccc([N+](=O)[O-])cc1 (stereo not given) | 87.6% | 105% | 61.7% | 86.8% | 94.2% | 69.8% | 86.2% | 77.3% | 74.6% | 99.1%
C=C1C(=O)O[C@H]2[C@H]1CC/C(COC(=O)/C=C\C(=O)NCc1ccc(Cn3c(=O)sn(CCCl)c3=O)cc1)=C\CC[C@@]1(C)O[C@@H]21 | 44.8% | 86.6% | 99.5% | 111% | 88.9% | 94.6% | 101% | 85.7% | 67.2% | 87%
COc1ccc(Cn2cc3c(c2-c2ccccc2)CCc2cnoc2-3)cc1 | 16.7% | 11.7% | 44.2% | 39.8% | 29.4% | 27.4% | -10% (active) | 24% | 29.6% | 56.4%
CCN(CC)Cc1cc(Nc2ccnc3cc(Cl)ccc23)ccc1O | 68% | 81.2% | 83.4% | 88.7% | 89.4% | 93.2% | 96.7% | 92.7% | 85.8% | 94.9%
COc1cc(-c2nc3sccn3c2-c2ccnc(NCCNS(=O)(=O)c3ccc(Cl)cc3)n2)ccc1F | 20.6% | 22.8% | 85.6% | 78.8% | 55.6% | 13.1% | -14.7% (active) | -45.3% (active) | 19.2% | 44.9%
CC1C=CC(OC(=O)C(C)(O)CCC(O)(C(=O)OC2CC(O)C(C(C)C)CC2(C)O)C(C)C)(C(C)C)CC1 (stereo not given) | -68.5% [4.63 µM] (active) | -39.6% [4.63 µM] (active) | -45.9% [4.63 µM] (active) | -75% [4.63 µM] (active) | -94.2% [4.63 µM] (active) | -84.9% [4.63 µM] (active) | -99.8% [4.63 µM] (active) | -88.9% [4.63 µM] (active) | -88.4% [4.63 µM] (active) | -96.9% [4.63 µM] (active)
